Activity calls are given as the source filed them.
assay: basal HepG2 mitochondrial membrane potential changes, profiling panel, cell-based, JC-1 fluorescence, 24 h, 100 nL compound (AID 1167); settings: higher = more signal
Note: test concentration not given here.

SMILES | z-score
COCCOC(=O)N1C(=O)[C@@]2(c3cc(C#CCC(C(=O)OC)C(=O)OC)ccc31)[C@H](C(=O)Nc1nc3ccccc3s1)[C@H]1C(=O)O[C@H](c3ccccc3)[C@H](c3ccccc3)N1[C@@H]2c1ccc(OCCO)cc1 | -3.27
CC(C)C[C@H]1NC(=O)C([C@@H](C)OCc2ccccc2)NC(=O)[C@@]23C(=O)N[C@@H](Cc4ccccc4)C2[C@H](C)[C@@]2(C)O[C@H]2C3/C=C/C/C=C\CNC1=O (some centres not stated) | 0.169
C=C(COC)/C(=C/C[C@@H](OC(C)=O)c1ccccc1OCCO)c1cnc2ccccc2c1 | 0.23
COc1ccc([Si](C)(C)[C@@H]2[C@@H](CC(=O)N3CCC[C@H]3CO)O[C@]3(C(=O)N(Cc4ccc(N5CCOC5=O)cc4)c4ccccc43)[C@H]2C)cc1 | 0.391
COC(=O)[C@@]1(Cc2ccccc2)[C@H]2c3cc(C(=O)N(C)C)n(CCSC(=N)N)c3C[C@H]2CN1C(=O)c1ccccc1 | 0.121
O=C1O[C@@H](c2ccccc2)[C@@H](c2ccccc2)N2[C@@H](c3ccc(OCCO)cc3)[C@]3(C(=O)Nc4ccc(C#CC5(O)CCCCCC5)cc43)[C@@H](C(=O)Nc3nc4ccccc4s3)[C@H]12 | -3.13
COCCCN1C(=O)[C@@]2(c3ccc([N+](=O)[O-])cc3)CC(=O)N(CC34CC5CC(CC(C5)C3)C4)[C@@H]2c2ccc(CO)cc21 | 0.722
O=C1C2C=CC(C(O)c3cccs3)N(Nc3ccc([N+](=O)[O-])cc3)C2C(=O)N1c1ccccc1 (configuration not stated) | -0.841
C=C1C(=O)C=C2CN(C(=O)c3ccccc3)[C@@](Cc3ccc(OC)cc3)(C(=O)OC)[C@@H]12 | 0.971
CCOC(=O)C[C@H]1[C@H](OC(=O)c2cc3ccccc3oc2=O)[C@@H](NC(=O)CC(C)C)c2cc(OCCCO)ccc2N1C(=O)Cc1ccc(OC)cc1 | 0.433
CCOC(=O)C1=CC[C@@H](c2ccccc2)N(S(=O)(=O)c2ccc(C)cc2)[C@H]1c1ccccc1I | 1.5

assay: basal 3T3-L1 adipocyte mitochondrial potential changes, profiling panel, cell-based, JC-1 fluorescence, 3T3-L1 adipocytes, 24 h, 100 nL compound (AID 1168); settings: JC-1 mitochondrial fluorescence, higher = more signal, called active from +8 up or from −8 down

SMILES | z-score
COCCOC(=O)N1C(=O)[C@@]2(c3ccccc31)[C@H](C(=O)N1CCN(c3ncccn3)CC1)[C@H]1C(=O)O[C@H](c3ccccc3)[C@H](c3ccccc3)N1[C@@H]2c1ccccc1OCCO | 0.204 (inactive)
Cc1ccc(C(C)CC(O)C2C=CC3C(=O)N(C)C(=O)C3N2Nc2ccccc2)o1 (configuration not stated) | -0.592 (inactive)
CC1CC/C=C\[C@H]2OC34C=CCN(CCN5CCOCC5)C(=O)[C@H]3N(CCCO)C(=O)[C@@H]4C2C(=O)O1 (some centres not stated) | -0.711 (inactive)
CCCNC(=O)[C@@]1(c2ccc([N+](=O)[O-])cc2)CC(=O)N(C(C)C)[C@@H]1c1ccc(CO)cc1 | -0.584 (inactive)
C=C(COC)/C(=C/C[C@H](OC(C)=O)c1ccccc1OCCO)c1cc(C(=O)OC)ccc1OC | -0.112 (inactive)
CC(C)C(=C=CC[C@H](O)c1ccccc1OCCO)C[C@H](O)COCc1ccccc1 | -0.307 (inactive)
CCCC[C@H]1OB(O)C[C@H]2C1=C(COc1ccccc1)C[C@H]1C(=O)C=CC(=O)[C@H]12 | -0.201 (inactive)
Cc1ccc(N2C(=O)c3ccccc3[C@](C)(C(=O)NCCCN(C)C)[C@@H]2c2ccc(CO)cc2)nc1 | -0.419 (inactive)
CCCCC(O)C1C=CC2C(=O)N(c3ccccc3)C(=O)C2N1Nc1ccc([N+](=O)[O-])cc1 (configuration not stated) | -1.08 (inactive)
C=CCC(OC(C)=O)[C@@H]1[C@@H](N(Cc2ccc(-c3cccc(C(F)(F)F)c3)o2)C(=O)c2ccc(-c3ccccc3)cc2)c2cc(OCCCO)ccc2N1C(=O)c1ccc2ccccc2c1 (some centres not stated) | -0.081 (inactive)
C=C(CCCC)/C(=C/C[C@H](OC(C)=O)c1cccc(OCCO)c1)c1cnc2ccccc2c1 | 0.0664 (inactive)
OCCCC1=CC(c2ccc(CN3CCCC3)cc2)N(Cc2cccc(OC(F)(F)F)c2)CC1 (configuration not stated) | 0.367 (inactive)
C=C(COC)C(=O)CC[C@H](OC(=O)c1cccnc1)c1ccc(OCCO)cc1 | -0.351 (inactive)
COc1ccc(C(O)C2C=CC3C(=O)N(c4ccccc4)C(=O)C3N2Nc2ccc(C#N)cc2)cc1OCc1ccccc1 (configuration not stated) | -1.14 (inactive)
C=CCNC(=O)[C@H]1[C@@H]2C(=O)O[C@@H](c3ccccc3)[C@@H](c3ccccc3)N2[C@@H](c2ccc(OCCO)cc2)[C@]12C(=O)Nc1ccc(C#CC3(O)CCCCCC3)cc12 | 0.43 (inactive)
CC[C@@H]1C=C(C(=O)O)[C@H](c2ccc(OC)cc2)N1S(=O)(=O)c1ccc(C)cc1 | -0.687 (inactive)
O=C1C2C=CC(C(O)C3CCCCC3)N(n3cnnc3)C2C(=O)N1Cc1ccccc1 (configuration not stated) | -2.27 (inactive)
[N-]=[N+]=NCc1ccccc1[C@@H]1OC(c2ccc(OCCCO)cc2)=N[C@]1(Cc1ccccc1N=[N+]=[N-])C(=O)O | -1.48 (inactive)

SMILES | z-score
COC(=O)c1cccc([C@H]2OC(=CC(=O)OC(C)C)C[C@@H](c3cccc(C(=O)OC)c3)O2)c1 | -1.52 (inactive)
CN(C)CCCNC(=O)[C@@]1(Cc2ccccc2I)c2ccccc2C(=O)N(C2CCCCC2)[C@H]1c1ccc(CO)cc1 | 2.14 (inactive)
O=C1NC(=O)C2C1C=CC(C(O)c1ccc(B(O)O)cc1)N2Nc1ccc(Cl)cc1Cl (configuration not stated) | -1.12 (inactive)
COC(=O)[C@@]1(Cc2ccccc2)[C@H]2c3cc(C(=O)N(C)C)n(CCO)c3C[C@H]2CN1C(=O)c1ccccc1 | -2.92 (inactive)
C=C(CCCC)C(=O)CC[C@H](OC(=O)c1ccccc1-c1ccccc1C(=O)O)c1ccc(OCCO)cc1 | -0.245 (inactive)
O=C1OCCC=C[C@H]2OC34C=CCN(c5ccc6ccccc6c5)C(=O)[C@H]3N(CCO)C(=O)[C@@H]4C12 (some centres not stated) | -0.502 (inactive)
COc1cc(CO)cc(I)c1O[C@H]1C=C(C(=O)NCCO)C[C@@H]2O[C@H]12 | -0.389 (inactive)
COCCOC(=O)N1C(=O)[C@@]2(c3cc(C#CCC(C(=O)OC)C(=O)OC)ccc31)[C@H](C(=O)Nc1nc3ccccc3s1)[C@H]1C(=O)O[C@H](c3ccccc3)[C@H](c3ccccc3)N1[C@@H]2c1ccc(OCCO)cc1 | 1.05 (inactive)
CC(C)C[C@H]1NC(=O)C([C@@H](C)OCc2ccccc2)NC(=O)[C@@]23C(=O)N[C@@H](Cc4ccccc4)C2[C@H](C)[C@@]2(C)O[C@H]2C3/C=C/C/C=C\CNC1=O (some centres not stated) | 0.679 (inactive)
C=C(COC)/C(=C/C[C@@H](OC(C)=O)c1ccccc1OCCO)c1cnc2ccccc2c1 | -0.433 (inactive)
COc1ccc([Si](C)(C)[C@@H]2[C@@H](CC(=O)N3CCC[C@H]3CO)O[C@]3(C(=O)N(Cc4ccc(N5CCOC5=O)cc4)c4ccccc43)[C@H]2C)cc1 | 1.67 (inactive)
COC(=O)[C@@]1(Cc2ccccc2)[C@H]2c3cc(C(=O)N(C)C)n(CCSC(=N)N)c3C[C@H]2CN1C(=O)c1ccccc1 | -1.1 (inactive)
O=C1O[C@@H](c2ccccc2)[C@@H](c2ccccc2)N2[C@@H](c3ccc(OCCO)cc3)[C@]3(C(=O)Nc4ccc(C#CC5(O)CCCCCC5)cc43)[C@@H](C(=O)Nc3nc4ccccc4s3)[C@H]12 | -0.456 (inactive)
COCCCN1C(=O)[C@@]2(c3ccc([N+](=O)[O-])cc3)CC(=O)N(CC34CC5CC(CC(C5)C3)C4)[C@@H]2c2ccc(CO)cc21 | 0.0634 (inactive)
O=C1C2C=CC(C(O)c3cccs3)N(Nc3ccc([N+](=O)[O-])cc3)C2C(=O)N1c1ccccc1 (configuration not stated) | -0.728 (inactive)
C=C1C(=O)C=C2CN(C(=O)c3ccccc3)[C@@](Cc3ccc(OC)cc3)(C(=O)OC)[C@@H]12 | -1.02 (inactive)
CCOC(=O)C[C@H]1[C@H](OC(=O)c2cc3ccccc3oc2=O)[C@@H](NC(=O)CC(C)C)c2cc(OCCCO)ccc2N1C(=O)Cc1ccc(OC)cc1 | -0.119 (inactive)
CCOC(=O)C1=CC[C@@H](c2ccccc2)N(S(=O)(=O)c2ccc(C)cc2)[C@H]1c1ccccc1I | -1.61 (inactive)

Source: PubChem BioAssay
